# High-throughput results as filed in PubChem BioAssay.
# Only some compounds are listed: those with a hit (about 7.2% of all), similar ones and a draw of the others.
# Mot1-301 SUMO = SUMOylation pathway inhibition by Mot1-301 growth rescue; AID 2716; growth rescue, % at 18.8 µM; hit rate 1% among 320,000; S. cerevisiae Mot1-301 growth rescue, ATP luminescence, 38.5C; percent above DMSO median, 100 means doubled;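 active means every valid replicate shows activation above 250% relative to neutral control wells; inactive means the rest, any valid replicate at or below 250%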;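 further: OY570 slx delta 5 strain wells were the positive control but not used for scaling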
# Efflux pump mplx = inhibitors of Candida antifungal efflux pumps expressed in yeast. S. cerevisiae Candida pump triplex, Nile Red efflux. inhibition, % at 10 µM. hit rate 0.44% among 330,000;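 active means plate passing quality check with inhibition over a set limit, or well fluorescence over plate mean plus 4 SD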;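 further: Nile Red retained in pooled yeast measured as flow cytometry median fluorescence; 0% = buffer negative control and 100% = Enniatin B positive control; higher means more Nile Red kept so more efflux inhibition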
# VLA-4 inh = inhibition in a human VLA-4 binding assay; VLA-4 expressing cells, ligand binding flow cytometry; P13612; inhibition, % (about 7 µM as worked out from the volumes in the protocol); hit rate 0.2% among 330,000; in the data active means inhibition above about 50%
# AHR act = activates the human aryl hydrocarbon receptor | AHR-responsive luciferase reporter cells, luminescence | activation, % at 5 µM | hit rate 2.5% among 320,000; in the data active means activation above about 47%;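 further: 0% = vehicle wells and 100% = reference agonist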
# Bfl-1 A1 inh = inhibitors of the anti-apoptotic protein A1, read as caspase activation. MEF A1-2A-BIM cells, Caspase-Glo 3/7 luminescence, 3 h; percent of clofoctol response, vehicle zero. caspase activation, % (concentration not given with the values). hit rate 0.066% among 330,000. AID 2462;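 active means over half of replicate activation scores above 10%, or exactly half above 10 with the replicate mean above 10; inconclusive means replicate mean below 10 yet half the replicates above 10; inactive means over half of replicates below 10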
# ALR H2O2 inh = blocks human ALR sulfhydryl oxidase activity. P55789. inhibition, % (test concentration not listed). hit rate 3.8% among 290,000. purified ALR, DTT oxidation, H2O2 HRP-luminol luminescence;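 active means mean replicate inhibition above about 79%, with every replicate also reaching it, limit read from the data; inconclusive means only one of the two criteria met; inactive means mean below limit and not every replicate reaching it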
# Target sequence (P55789 whole entry, looked up): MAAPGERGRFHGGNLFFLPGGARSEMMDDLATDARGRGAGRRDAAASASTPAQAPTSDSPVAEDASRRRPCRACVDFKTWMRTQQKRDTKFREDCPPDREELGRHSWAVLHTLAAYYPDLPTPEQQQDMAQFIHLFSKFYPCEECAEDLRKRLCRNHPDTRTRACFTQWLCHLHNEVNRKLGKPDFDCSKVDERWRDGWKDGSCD
# An asterisk follows results filed as active; ? = inconclusive; nt = not tested or not shown.
SMILES,Mot1-301 SUMO,Efflux pump mplx,VLA-4 inh,AHR act,Bfl-1 A1 inh,ALR H2O2 inh
COc1ccc(CNc2cc([N+](=O)[O-])ccc2OC)cc1,-6,0,20,2,1,36
O=C(/C=C/c1ccc([N+](=O)[O-])cc1)OCC(=O)N1CCCC1,5,0,-83,-1,1,-11
C=CCNC(=O)c1c[nH]c2ccc(S(=O)(=O)N(C)c3ccc(OCC)cc3)cc2c1=O,-6,0,0,17,-1,nt
Cc1c(C(=O)OCC(=O)NCCN2C(=O)CSC2=O)cccc1[N+](=O)[O-],-3,0,1,0,1,-10
[O-][n+]1c2cc(C(F)(F)F)ccc2c2n1CCN=C2c1ccc(Cl)cc1,-22,0,-13,63*,0,15
O=C(Nc1nc2ccccc2[nH]1)c1cc2ccccc2o1,-6,0,-17,56*,-7,-2
CC(C)c1cc(N=NC(N)=O)cc(C(C)C)c1O,58,0,-1,-3,1,5
Cc1c(/C=N/NC(=O)c2ccccc2O)c2ccccn2c1C(=O)c1ccc(F)cc1,nt,-1,-5,53*,0,nt
O=C(O)CC/C(=N\Nc1ccccc1[N+](=O)[O-])c1cccs1,16,0,-16,16,2,98*
O=C(NC1CCCC1)C(c1ccccn1)N(C(=O)c1csnn1)c1ccccc1Br (stereo not drawn),4,0,-1,-1,0,nt
CC(=O)Nc1ccc(S(=O)(=O)NC2(C(F)(F)F)NC(=O)N(c3ccc(Cl)cc3)C2=O)cc1 (stereo not drawn),-7,0,3,2,0,-8
COc1cccc(/C=N/n2c(=S)n(C)c3ccccc32)c1OC,16,0,-2,2,1,-5
COc1cccc(/C=C2\SC(=S)N(NC(=O)c3ccncc3)C2=O)c1,nt,0,25,3,2,96*
Cc1oc(-c2ccc(Cl)cc2)nc1CS(=O)CC(=O)NCc1ccccn1 (stereo not drawn),3,0,-2,2,0,99*
O=C(Nc1ccc(O)cc1)/C(=C\c1ccncc1)NC(=O)c1ccccc1,1,0,9,2,-1,99*
O=C(COc1ccc2ccccc2c1Br)NCc1ccccn1,-2,0,-19,33,1,-26
NC(=S)N=Nc1c(O)[nH]c2c(Br)cc(Br)cc12,-9,0,6,63*,0,-3
CN(C)S(=O)(=O)N1CCC(n2nccc2NC(=O)CCCc2ccccc2)CC1,364,0,10,-1,-1,-2
CN(C)c1ccc(CN(C(=O)/C=C/c2ccco2)C2CCS(=O)(=O)C2)cc1 (stereo not drawn),6,0,10,1,-1,86*
Cc1ccnc(NS(=O)(=O)c2ccc(NC(=O)c3ccc4c(c3)OCCO4)cc2)n1,10,0,3,0,0,10
Cc1[nH]c2ccccc2c1SCC(=O)O,-13,0,-7,8,-1,34
CC1CCCN(S(=O)(=O)c2cccc([N+](=O)[O-])c2)C1 (stereo not drawn),-1,0,3,2,2,nt
Cc1ccc(C2c3c(C)nn(-c4ccc([N+](=O)[O-])cc4)c3N=C3C(=O)Nc4ccccc4N32)cc1 (stereo not drawn),-7,0.5*,5,6,0,-2
S=C(NCCCn1ccnc1)Nc1cccc(Cl)c1,7,0,0,49*,1,nt
N#C/C(=C\c1ccc(-c2ccc(C(=O)O)cc2)o1)C(=O)Nc1ccc(F)cc1,8,0,2,77*,-1,53
SMILES,Mot1-301 SUMO,Efflux pump mplx,VLA-4 inh,AHR act,Bfl-1 A1 inh,ALR H2O2 inh
Nc1ccccc1SCc1ccccc1Cl,-13,0,-4,67*,0,0
COC(=O)c1ccc(/C=C/C(=O)c2ccc(OC)cc2)cc1,25,0,-3,4,0,55
Cc1ccccc1OCc1nc(-c2ccc(Br)o2)no1,64,0,2,10,-1,nt
COCCCNC(=O)CN(CCc1ccccc1)S(=O)(=O)c1ccc(OC)cc1,335,0,9,6,0,0
COc1ccc(-c2cc(C(F)(F)F)nc(S(=O)(=O)CCC(=O)N3CCOCC3)n2)cc1,-8,0,7,6,0,90*
Cc1[nH]c2ccc(C(=O)NCCCN3CCCC3)cc2c1C,225,1,-8,2,0,15
OCCNCCSc1nc(C2CCCCC2)n(-c2ccccc2Cl)n1,-18,0,21,0,-1,-11
COc1ccc(N2CCN(CC(=O)N3N=CCC3c3ccccc3)CC2)cc1 (stereo not drawn),2,0,19,4,1,84*
Cc1cccc(C)c1NC(=O)CSc1nc2[nH]c(=O)cc(O)c2s1,-3,0,15,0,2,0
N#Cc1ccsc1NC(=O)CSc1ncnc2ccccc12,3,0,13,21,0,98*
Cc1cc(C(=O)NNc2ccc(Cl)cc2)no1,62,0,7,4,1,?
COc1ccc(-n2c(Cc3cc(=O)[nH]c(=O)[nH]3)nnc2SCC(=O)N2CCCC2)cc1,7,0,-6,7,0,-19
CCCn1c(=N)n(CC(=O)c2ccc([N+](=O)[O-])cc2)c2ccccc21,7,0,-2,11,0,-48
COc1ccc(NC(=S)N(Cc2ccc(Cl)cc2)Cc2ccc(C(=O)O)cc2)cc1Cl,nt,0,-5,-4,0,96*
Cc1cc(C)n(-c2cc(-n3nc(C)cc3C)ncn2)n1,2,0,5,7,0,nt
CCN1C(=O)/C(=C2/C=CC=CN2C)SC1=S,6,0,-22,2,0,99*
COc1cccc(C(=O)N(Cc2ccc(N(C)C)cc2)C2CCS(=O)(=O)C2)c1 (stereo not drawn),-24,0,5,3,0,88*
S=c1[nH]nc(-c2ccc3ccccc3n2)o1,-14,0,9,7,-2,91*
COCCNC(=O)Cn1cc(C(=O)c2ccco2)c2ccccc21,-2,0,-5,4,0,-11
CC(C)C(=O)Nc1nc2cc3c(cc2s1)OCO3,17,0,-21,66*,-4,34
COc1cc(-c2nc3cnccn3c2Nc2c(C)cccc2C)ccc1O,0,0,-5,3,1,98*
O=C(NC1CCCc2ccccc21)c1cc(F)cc(F)c1 (stereo not drawn),-7,0,-1,3,0,nt
CCOC1=C/C(=C/c2c(N)n3nc(S(=O)(=O)CC)sc3nc2=O)C=CC1=O,-5,0,-19,0,0,99*
C=CCN1C(=O)c2ccc(C(=O)OCC(=O)N(C)C3CCCCC3)cc2C1=O,3,0,-7,5,0,-12
CN(C)S(=O)(=O)NCCNc1ccc(C(F)(F)F)cc1[N+](=O)[O-],22,0,7,5,0,-1
COc1ccc(NC(=S)N2CCN(CCN3C(=O)c4cccc5cccc(c45)C3=O)CC2)cc1,222,0,-65,97*,1,-46
